Compounds without any hit were thinned out: in the full panel of roughly 83,000, 20% have a hit.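 Each cell line was grown in a 96-well plate and treated with one concentration of compound for 48 hours. Values below 10 were considered active.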 A number with no mark means an inactive call. Activity calls are given as the source filed them.

What all share (assay): NCI-60 one-dose screen, 48 h (100 = growth as untreated, 0 = no growth, -100 = all killed)
Holding throughout (settings): 10 µM unless noted

Assay [1] relates to SR leukemia.
For assay [2], the system named is RPMI-8226 leukemia.
Assay [3] relates to OVCAR-8 ovarian.
Assay [4] concerns OVCAR-5 ovarian.
The test system of assay [5] is OVCAR-4 ovarian.
Assay [6] deals with SK-OV-3 ovarian.
For assay [7], the system named is IGROV1 ovarian.
The subject of assay [8] is OVCAR-3 ovarian.
In assay [9] the test system is HS 578T breast.
Assay [10] relates to NCI/ADR-RES ovarian.
For assay [11], the system named is T-47D breast.
The subject of assay [12] is BT-549 breast.
For assay [13], the system named is MDA-MB-435 melanoma.
Assay [14] relates to SW-620 colon.
Assay [15] relates to MCF7 breast.
Assay [16] relates to HCT-116 colon.
For assay [17], the system named is HCC-2998 colon.
Assay [18] concerns KM12 colon.
Assay [19] concerns MDA-MB-468 breast.

As for `COc1ccc(NC(=O)[C@@H](N)Cc2ccccc2)cc1C(=O)Nc1cccc(C2CC(=O)c3c(cc(OC)c(OC)c3OC)O2)c1` (stereo partly drawn), the growth in assay [1] was 14.7%; in assay [2] it was 20.2%; in [3] it was 29.1%; in [4] it was 101%; in assay [5] it was 54.7%; in assay [6], 152%. For the same compound, the growth was 74.5% in assay [7]; 64% in assay [8]; 77.6% in [9]; 39.3% in assay [10]; 25.3% in assay [11]; 19.8% in [12]. In addition, the growth in assay [13] is 56.8%; in [14], 50.9%; in assay [15] it was 28.1%; in assay [16], 45.2%; in [17], 114%; in [18], 35.1%. The growth in assay [19] is 44.3%.
On to `CN(C)CCOc1ccc(C(=O)C2[C@H](c3ccc(Cl)cc3)[C@@H](c3ccccc3)NC23C(=O)Nc2ccccc23)cc1` (stereo partly drawn), for which the growth was -18% (active) in assay [1]; 49.7% in assay [2]; 88.1% in assay [3]; 85.8% in assay [4]; 70.6% in assay [5]; 121% in [6]. Further, the growth was 80.2% in [7]; 73.2% in [8]; 77.4% in assay [9]; 86.4% in [10]; 67.9% in assay [11]; 81.8% in [12]. In addition, the growth in assay [13] was 44.6%; in assay [14], -57.7% (active); in assay [15] it was -20.8% (active); in assay [16] it was 22%; in assay [17] it was -59.9% (active); in assay [18] it was 33.4%. Moreover, in assay [19], the growth was -26% (active).
With `COc1ccc(-c2nc(SCC(C)C)nc(NCCc3c[nH]c4ccccc34)c2C#N)cc1`, the growth in assay [1] was 19.7%; in assay [2], 42.8%; in assay [3] it was 80.4%; in assay [4], 81.5%; in assay [5], 73.8%; in [6] it was 71.7%. Also, the growth in [7] is 101%; in [8], 85.4%; in [9], 43.2%; in assay [10] it was 61.3%; in [11], 22.6%; in assay [12], 80.8%. Moreover, the growth in assay [13] is 80.7%; in [14] it was 72.7%; in assay [15], 22.8%; in assay [16] it was 25.1%; in assay [17], 62.6%; in assay [18], 52.8%. Further, the growth in [19] is 58.4%.
As for `Cc1cccc(NC(=O)CN2CCN(c3ncnc4c3cnn4-c3ccccc3)CC2)c1`, the growth in assay [1] is 55.9%; in [2] it was 75.2%; in [3], 96%; in assay [4], 94.7%; in assay [5], 91.4%; in assay [6], 99.7%. In addition, the growth in assay [7] is 83.9%; in assay [8], 98.9%; in [9], 88.2%; in assay [10], 89.4%; in [11] it was 72.1%; in [12], 89.9%. For the same compound, the growth was 93.4% in [13]; 92% in [14]; 74.8% in assay [15]; 58.6% in [16]; 107% in [17]; 90.4% in [18]. Besides, the growth in assay [19] was 89.2%.
As to `COc1ccc2oc3c4[nH]c5ccccc5c4c4c(c3c2c1)C(=O)N(C(=O)OC(C)(C)C)C4=O`, the growth in assay [1] was -5.86% (active); in assay [2], -10.4% (active); in assay [3], -20.1% (active); in assay [4] it was 6.78% (active); in assay [5] it was -6.75% (active); in assay [6], -25.3% (active). Further, the growth in assay [7] was -1.25% (active); in assay [8], -33.7% (active); in assay [9], -1.85% (active); in [10], -17.9% (active); in assay [11], -7.22% (active); in [12] it was -44.2% (active). Besides, the growth in assay [13] was -26.4% (active); in assay [14] it was 6.81% (active); in assay [15] it was -25.9% (active); in assay [16], 1.65% (active); in assay [17], 23.2%; in assay [18], -18.9% (active). In assay [19], the growth was -22.9% (active).
As to `CC(=O)OC[C@@]1(C)C2CC[C@]3(C)C(CC=C4C5CC(C)(C)CC[C@]5(C(=O)Nc5ccc(C)cc5)CC[C@]43C)[C@@]2(C)C[C@@H](OC(C)=O)[C@@H]1OC(C)=O` (stereo partly drawn), the growth was 30.9% in assay [1]; 13.8% in [2]; 40.3% in assay [3]; 95.2% in [4]; 40.2% in assay [5]; 54.3% in [6]. The growth was 60.9% in assay [7]; 48.9% in assay [8]; 86% in assay [9]; 40.4% in [10]; 17.5% in assay [11]; 51.3% in assay [12]. The growth was 48.8% in assay [13]; 40.5% in assay [14]; 25.6% in assay [15]; 24.7% in assay [16]; 44.8% in assay [17]; 51.9% in assay [18]. In assay [19], the growth is 8.22% (active).
As to `Cc1occc1C(=O)NN1C(=O)/C(=C/C=C/c2ccc([N+](=O)[O-])o2)SC1=S`, the growth in assay [1] was 5.76% (active); in assay [2] it was -8.57% (active); in assay [3], -53.9% (active); in [4], -93.3% (active); in [5] it was -85% (active); in assay [6], 20.1%. In addition, the growth was -87.6% (active) in [7]; -100% (active) in assay [8]; 19.4% in assay [9]; -6.81% (active) in assay [10]; -15.9% (active) in assay [11]; -91% (active) in assay [12]. In addition, the growth in [13] was -66.2% (active); in [14], -43.2% (active); in assay [15], -33% (active); in assay [16] it was -73.2% (active); in assay [17] it was -75% (active); in assay [18], -66.2% (active). The growth in assay [19] was -52.3% (active).

These data come from PubChem BioAssay (NCI).
